In ChEMBL document CHEMBL4513216, “Probing the Open Global Health Chemical Diversity Library for Multistage-Active Starting Points for Next-Generation Antimalarials” (ACS Infect Dis, 2020) one finds INHIBITION data, which are given here for 54 molecules.

Each structure is given as a SMILES string. In all, about 69,000 compounds went through this assay and about 8,600 (12%) showed an effect of 50% or more. Shown is part of a subset that was picked to be rich in strong results.

In this assay the test system is Plasmodium berghei. The assay is described as follows: Screen against P. berghei liver stage (PbLuc), transformed with Luciferase, at 10uM. It counts as functional, HepG2. Conditions: tested at 10 uM.
Regarding `C[C@@H](CO)NC(=O)c1ccc2nc(NS(C)(=O)=O)sc2c1`, the INHIBITION amounted to 54.2%.
The value for `N#Cc1cc(NC(=O)c2ccsc2)ccc1N1CCC(O)CC1` was 35.1%; that for `COc1cccn(CC(=O)N2CCCC3(CCCO3)CC2)c1=O` (centres undefined) was -2.61%; that for `CC(C)(C)n1cc(C#N)cc1NC(=O)CCNC(=O)c1ccco1` was 26.5%.
Consider `CN1CCCN(C(=O)c2nc3c(o2)CN(S(C)(=O)=O)C3)CC1`, for which the INHIBITION turned out to be 41.2%.
Then `CCN1CCCn2c(nc(CNC(=O)c3ccsc3)cc2=O)C1`, with 58%.
Then `Cc1ccc(N2CCc3ncnc(C4CC4)c3CC2)nn1`, with 58.4%; and `CN(Cc1ccccc1-n1cccn1)C[C@@H]1CCCN2CCCC[C@H]12`, with 40.7%; and `Cc1cnccc1CN(C)C(=O)c1ccc(Cn2cnnn2)cc1`, with 54.9%.
On to `CC(=O)N1CCC(c2cncc(N3CCC(O)C3)n2)CC1` (centres undefined), for which the INHIBITION is reported as 23.9%.
The value for `CCOC(=O)N1CCN(C(=O)c2snnc2-c2ccc(OC)cc2)CC1` was 4.66%; that for `N#Cc1c(F)cccc1N1CCC(NS(=O)(=O)c2cccs2)CC1` was 24%; that for `COc1cccc(CSc2nnc(C)n2CC(N)=O)c1` was -15.1%.
As for `N#Cc1ncn(CCC(=O)Nc2cc(Cl)ccc2Cl)n1`, the INHIBITION was -22.1%.
Regarding `CCc1nc2n(n1)CC(NCc1nc(Cc3ccccc3)no1)CC2` (centres undefined), the INHIBITION was 19.6%.
Then `COc1ccc(CN(C)CC2(O)CCNC2)cc1` (centres undefined), with 20.85%; and `O=c1cc(-c2ccccc2)nc2n1CCCCC2`, with 49%; and `Cn1ncc2c(=O)[nH]c(CN3CCC(Cc4ccccc4)CC3)nc21`, with 52.7%.
The value for `CC1CCN(CC(O)CN2CCn3c(nnc3C3CC3)C2)CC1` (centres undefined) was 12.3%; that for `O=C(NC(CC(F)(F)F)c1ccc(Cl)cc1)c1nc(=O)[nH][nH]1` (centres undefined) was -7.17%; that for `Cc1cccn2c(CC(=O)N3CCC(CCn4cccn4)CC3)cnc12` was 71.3%.
Then `Fc1cccc(-c2cccc(N3CCC(NC4CCCOC4)CC3)c2)c1` (centres undefined), with 46.5%.
Consider `Cc1cccc(CN2C[C@@H]3COC[C@]3(CNC(=O)C3CC3)C2)c1`, for which the INHIBITION came to 35.8%.
Then `CCS(=O)(=O)N1CC[C@H]2[C@H]1CC(=O)N2Cc1csc(C)n1`, with -10.3%; and `Cc1cc2c(N3CCC(N(C)Cc4cnn(C)c4)CC3)ncnc2s1`, with 75.7%.
The value for `Cc1cnn(C2CCCN(C(=O)c3ccc(-n4cnnn4)cc3)C2)c1` (centres undefined) was 47.4%; that for `Cn1ccc(C(=O)N2CCCC(Cc3cnc4ccccc4c3)C2)n1` (centres undefined) was -0.371%.
Then `O=C1CO[C@@H]2CN(CC3CC3)C[C@H]2N1Cc1cccc(F)c1`, with 75.4%; and `COc1ccccc1OCCN1CCC(N2CCNC2=O)CC1`, with 36.4%; and `N#Cc1ccc(CN(CC(N)=O)Cc2cccc(F)c2)cc1`, with 17.1%.
For `CCOC(=O)CNC(=O)NCc1cc(C)n(-c2ccc(OC)cc2)c1C`, the INHIBITION came to 21.7%.
Then `O=C(NCc1ccccn1)[C@@H]1COC[C@H]2CN(C3CCOCC3)C[C@H]21`, with 29.6%; and `Cc1nc(C2CCCN2Cc2cc(Cl)c3c(c2)OCO3)no1` (centres undefined), with 44.3%.
For the molecule `COc1ccc(CN2CCCC2)cc1Oc1ccc(NC(C)=O)cc1`, the INHIBITION was found to be -5.47%.
The value for `COc1ncccc1NC(=O)C1CCOCC1` was 43.3%; that for `COCCOCC(=O)N1C[C@@H]2CC[C@H](Oc3ccccc3F)[C@@H]2C1` was 15.9%.
The value for `Cc1sc(N)nc1-c1ccc(Cl)cc1` was -7.77%; that for `O=C(c1ccnnc1)N1C[C@H]2CCC[C@@]2(COCC2CCOCC2)C1` was 43.8%; that for `Cc1cc(C(F)(F)F)nc(C2COCCN2S(C)(=O)=O)n1` (centres undefined) was 33.65%.
Then `CC(C)C(=O)NCCC(=O)N1CCN(c2ccccn2)CC1`, with 24.1%; and `CCn1ccnc1CNC1CC(=O)N(CCc2cccc(Cl)c2)C1` (centres undefined), with -6.39%; and `O=C(C1CCOC1)N1CCc2ncc(CNc3ccccn3)n2CC1` (centres undefined), with 41.5%.
With `CC(C)CN1CCc2[nH]cnc2C12CCN(C(=O)c1cnn(C)c1)CC2`, the INHIBITION is recorded as 51.8%.
The value for `O=C(CNC(=O)c1ccoc1)NCCOc1ccc2c(c1)CCC2` was -112%; that for `Cn1cc(C(=O)O)c(-c2ccc(F)cc2F)n1` was 18%.
The value for `CN1CCOC(CNCCCOc2ccc(C#N)cc2)C1` (centres undefined) was -89.9%; that for `CC(C)c1nn(C)c(N(C)C)c1CNC(C)c1ccccc1F` (centres undefined) was 15.5%.
Then `Cc1cccc(NC(=O)Cc2cnc3n(C)c(=O)[nH]c(=O)n23)c1`, with 27.5%; and `Cc1ccc(C(=O)N2C[C@H]3CC[C@@H](C2)N(CC2CCC2)C3)s1`, with -26.4%.
As to `Cc1cccnc1Nc1nccc(C2CN(CC(N)=O)C2)n1`, the INHIBITION amounted to -4.51%.
Then `Cc1cc(C(=O)N2CCC3(CCNCC3)CC2)c2cccc(C)c2n1`, with 18.4%; and `COc1cccc(CNC(=O)c2nc3c(o2)CN(S(C)(=O)=O)C3)c1`, with 52.6%.
Then `Cn1cc(N2CCC3(CCN(Cc4nccs4)C3)C2=O)cn1` (centres undefined), with 26.2%.
Then `CN(C)CCN1CCOCC2(CCCN(C(=O)Cc3ccccc3)C2)C1` (centres undefined), with 29%.
